NS1 function inh: qHTS Assay for Inhibitors of Influenza NS1 Protein Function. Potency, µM (titrated, usually from 46.1 µM). 270,000 compounds, 0.4% hits. AID 2326, 2010; note: actives are rising curves; nearly all actives have a fitted effect of over 50% in size
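In this qHTS, NS1 from influenza A is expressed in budding yeast, where it slows growth. Cells are switched from glucose to 2% galactose medium (pH 6.0, -URA), treated with compound, and growth recovery is read at OD600.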
Cruzain inh noDet: qHTS Assay for Promiscuous and Specific Inhibitors of Cruzain (without detergent); 200,000 compounds, 2.3% hits; Cruzipain (Trypanosoma cruzi), P25779; AID 1476, 2009; purified cruzain, Z-FR-AMC fluorescence, no detergent; Potency, µM, actives largely listed as inhibitors; active = well fitted curve in the direction sought with a large enough effect; inconclusive = small, poorly fitted or top-dose-only effect, or another doubt; inactive = no such curve, though single readings can be large; an effect the other way counts as inactive or inconclusive; note: nearly all actives have a fitted effect of over 40% in size
Target sequence (P25779 123-467 limits assumed): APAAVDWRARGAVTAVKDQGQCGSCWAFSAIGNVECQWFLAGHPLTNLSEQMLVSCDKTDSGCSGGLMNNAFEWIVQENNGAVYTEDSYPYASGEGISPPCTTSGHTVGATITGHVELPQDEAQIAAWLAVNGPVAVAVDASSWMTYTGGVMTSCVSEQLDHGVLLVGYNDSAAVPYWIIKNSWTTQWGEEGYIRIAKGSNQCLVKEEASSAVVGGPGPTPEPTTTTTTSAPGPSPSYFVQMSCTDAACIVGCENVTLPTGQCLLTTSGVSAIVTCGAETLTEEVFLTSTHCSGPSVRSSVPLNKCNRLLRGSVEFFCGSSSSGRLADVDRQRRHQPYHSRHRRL
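Detergent-free condition (0.00005% Triton X-100) in acetate buffer pH 5.5 with DTT. 1.5 nM enzyme and compound were pre-mixed 15 min, then 2 uM Z-FR-AMC substrate added; reaction progress from fluorescence change between first and third reads (60 s).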
Cruzain Triton: qHTS Assay for Promiscuous and Specific Inhibitors of Cruzain (with detergent) | purified cruzain, Z-FR-AMC fluorescence, 0.01% Triton | 200,000 compounds, 0.43% hits | Potency, µM, hits mostly inhibitors; active = well fitted curve in the direction sought with a large enough effect; inconclusive = small, poorly fitted or top-dose-only effect, or another doubt; inactive = no such curve, though single readings can be large; an effect the other way counts as inactive or inconclusive; note: nearly all actives have a fitted effect of over 40% in size
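In this qHTS format, compounds are incubated with 1.5 nM cruzain for 15 min at room temperature before 2 uM Z-FR-AMC is added. Release of AMC is followed at 360/450 nm, and progress is taken as the 60 s fluorescence difference.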
NS1 inh valid: Assay for Inhibitors of Influenza NS1 Protein Function: Hit Validation; shares compounds with NS1 function inh; influenza NS1 function cell assay, 15-point titration; activity change, negative = inhibition, % at 32.9 µM; 1,400 tested, under 10 active
Hits are given with their value; i = inactive; ? = inconclusive; nt = no result given. This is one part of a sample in which hits are shown more often than they occur. Unless noted, calls come from the whole dose curve.

SMILES | NS1 function inh | Cruzain inh noDet | Cruzain Triton | NS1 inh valid
CCOC(=O)c1c(N)c(C#N)c2n1CCCCC2 | i | i | i | nt
CN(CCNC(=O)Cn1c(=O)sc2ccccc21)Cc1ccccc1 | i | i | i | nt
CNC(=S)NCCCc1ccccc1 | i | nt | nt | nt
COc1ccc2[nH]c3c(c2c1)CCn1c-3nc2ccccc2c1=O | i | i | i | nt
COc1cccc(C(C)NC(=O)Nc2cccc(C(F)(F)F)c2)c1 (stereo unspecified) | ? | i | i | ?
CC(=O)c1c(C)[nH]c(C(=O)OCC(=O)N2CCc3ccccc32)c1C | 4.5µM | ? | i | i
COc1cc(/C=C2/C(=O)N(c3ccc(Br)cc3)N=C2C)cc(OC)c1OC | 11µM | nt | nt | i
COc1ccccc1/C=C/C(=O)c1ccc(Cl)cc1 | i | i | i | nt
Cc1cccc(C)c1-n1c(C)cc(/C=N\Nc2ccc([N+](=O)[O-])cn2)c1C | 13µM | 16µM | i | i
CC(C)=CCN1CCN(Cc2cn(C(C)C)c3ccccc23)CC1CCO (stereo unspecified) | 11µM | nt | nt | i
CC(C)(C)NC(=O)NCCc1ccccc1 | i | nt | nt | nt
COC(=O)c1cc(C(=O)OC)cc(N2C(=O)CC(NNC(=O)c3ccccc3Br)C2=O)c1 (stereo unspecified) | i | i | i | nt
CCOC(=O)C1CCCN(C(=O)Cn2sc3nc(C)cc(C)c3c2=O)C1 (stereo unspecified) | 5.01µM | i | i | ?
CC(=O)NCCc1nc2ccccc2n1CCOc1ccccc1 | i | nt | nt | nt
Cc1ccc(C)c2c1[nH]c1ccccc12 | ? | i | i | nt
N#C/C(=C\c1cn(Cc2ccc(C#N)cc2)c2ccccc12)C(=O)NCc1cccs1 | i | ? | i | nt
Cc1ccc(C(=O)c2ccc(CC(=O)O)n2C)cc1 | nt | i | i | nt
CCn1cnc2c(Nc3cccc(Cl)c3)nc(N[C@@H]3CCCC[C@@H]3N)nc21 | i | i | i | nt
Cc1nnsc1SCCNC(=O)c1c(F)cccc1F | i | i | i | nt
O=S1(=O)NC(=NCc2ccccc2)c2ccccc21 | i | i | i | nt
CON(C)S(=O)(=O)c1ccc2c(c1)N(Cc1ccc(C)cc1)C(=O)C1CCCN21 (stereo unspecified) | i | nt | nt | nt
Nc1nc(N2CCCCC2)nc(N(c2ccccc2)c2ccccc2)n1 | i | i | i | nt
Cc1cccc(C(=O)Oc2ccccc2/C=N/NC(=O)c2ccc(NC(=O)C(C)(C)C)cc2)c1 | 20µM | i | i | i
COc1ccccc1NC(=O)C(=O)N/N=C(\C)CC(=O)Nc1ccc(OCc2ccccc2)cc1 | i | i | i | nt
O=C(c1cccs1)C1CCCN(Cc2nc(Cc3ccccc3F)no2)C1 (stereo unspecified) | i | nt | nt | nt
SMILES | NS1 function inh | Cruzain inh noDet | Cruzain Triton | NS1 inh valid
CC(C)(C)C(=O)Nc1ccc(C(=O)N/N=C/c2ccccc2OC(=O)c2ccc(Cl)cc2)cc1 | 10µM | i | i | i
OC(CC#CCN1CCCCCC1)(c1ccccc1)C1CCCC1 (stereo unspecified) | i | nt | nt | nt
CCN(CC(=O)NCc1ccc(F)cc1)Cc1nc2cc(Cl)ccc2c(=O)[nH]1 | ? | i | i | nt
O=C(CSc1nc2ccccc2c(=O)n1-c1ccc(F)cc1)Nc1ccc(C(=O)O)cc1 | 14µM | nt | nt | ?
CCOCCn1c(CN2CCN(CCO)CC2)nc2c1c(=O)n(C)c(=O)n2C | i | nt | nt | nt
OCCC1CN(Cc2cnc(-c3ccccc3)s2)CCN1C1CCCCC1 (stereo unspecified) | i | nt | nt | nt
CCNc1nc(NC(C)(C)C)nc(N2CCCC2)n1 | i | i | i | nt
CC1CCCCC12NC(=O)N(CC(=O)OCC(=O)c1ccc(OC(F)F)cc1OC(F)F)C2=O (stereo unspecified) | i | nt | nt | nt
Cc1cc(-c2nnc(SCC(=O)c3ccc4c(c3)OCCO4)o2)no1 | i | i | i | nt
O=C1C=C(NCCc2cc(Br)c(O)c(Br)c2)C(=O)c2ncccc21 | i | i | i | nt
Cn1c(=O)c2c(nc(CN3CCN(C(=O)c4ccco4)CC3)n2CC(N)=O)n(C)c1=O | i | nt | nt | nt
COC(=O)c1cc(C(=O)OC)cc(N2C(=O)CC(NNC(=O)c3ccc(C)cc3)C2=O)c1 (stereo unspecified) | 7.1µM | i | i | i
COc1ccc(NC(=O)Cn2c(=O)n(CCc3ccccc3)c(=O)c3sc4ccccc4c32)cc1 | nt | i | i | nt
CC(C)CC(C(=O)O)N1C(=O)C2C3CC(C2C1=O)C1C(c2ccccc2)c2sc(=O)[nH]c2SC31 (stereo unspecified) | ? | ? | i | i
O=C1/C(=C/c2ccc(F)cc2)SC(=S)N1Nc1ncc(C(F)(F)F)cc1Cl | i | ? | i | nt
CCN1C(=O)C(CC(=O)Nc2ccc(F)cc2)N(Cc2cccs2)C1=S (stereo unspecified) | i | nt | nt | nt
O=S(=O)(c1ccccc1)N1CCC2(CCCN(c3cccc(-c4ccccc4)c3)C2)CC1 | nt | ? | i | nt

Screens as filed in PubChem.
